Records with an inconclusive call do not appear. The source holds several records for some structures; these can differ, active in one and inactive in another. Active and inactive are the calls of the source. Unless noted, calls follow the shape of the dose curve; as a rule, active = well fitted curve in the direction sought with a large enough effect in the repeat runs; inconclusive = weak or mixed curves; inactive = no such curve, though single readings can be large; an effect the other way counts as inactive or inconclusive.
Experiments:
[1] = target: Estrogen receptor (Homo sapiens) (UniProt P03372); experiment: qHTS assay to identify small molecule antagonists of the estrogen receptor alpha (ER-alpha) signaling pathway (AID 743069; active = well fitted curve in the direction sought with a large enough effect in the signal ratio in the repeat runs, not every such curve was filed as active; the % refers to the signal ratio)
In short: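 A 17beta-estradiol challenge was applied right after compound transfer to ER-alpha-UAS-bla HEK293 cells previously kept in charcoal-stripped serum. Plates stood 18 hr at 37C and 5% CO2; fluorescence was read following 2 hr FRET substrate loading at room temperature.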

[2] = qHTS assay to identify small molecule antagonists of the estrogen receptor alpha (ER-alpha) signaling pathway - cell viability counter screen (AID 743074; calls by dose curve;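 also: HEK293 cells carrying ER-alpha-UAS-bla reporter stimulated with 17beta-estradiol; nearly all actives have a fitted effect of over 45% in size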)
[3] = target: Estrogen receptor (Homo sapiens) (UniProt P03372); experiment: qHTS assay to identify small molecule agonists of the estrogen receptor alpha (ER-alpha) signaling pathway (AID 743075; calls by dose curve;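 also: HEK293 GripTite cells with ER-alpha and UAS-driven beta-lactamase reporter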)
[4] = target: Estrogen receptor (Homo sapiens) (UniProt P03372); experiment: qHTS assay to identify small molecule agonists of the estrogen receptor alpha (ER-alpha) signaling pathway using the BG1 cell line (AID 743079); also: nearly all actives have a fitted effect of over 20% in size; also: potency is read from the fitted curve at half-maximal effect
[5] = qHTS assay to identify small molecule antagonists of the estrogen receptor alpha (ER-alpha) signaling pathway using the BG1 cell line (AID 743080; calls by dose curve;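 also: BG1 cells stimulated with 17beta-estradiol alongside compound; nearly all actives have a fitted effect of over 25% in size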; also: potency is read from the fitted curve at half-maximal effect; as to activity change, negative = inhibition: series mostly up to about 70 µM)
In short: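 Quantitative HTS on the Tox21 10K library: BG1 cells with endogenous ER-alpha and ERE-luciferase reporter, 17beta-estradiol stimulation, 21.5 h compound exposure, luminescence endpoint with parallel fluorescence cytotoxicity counter-read.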

[6] = qHTS assay to identify small molecule antagonists of the estrogen receptor alpha (ER-alpha) signaling pathway using the BG1 cell line - cell viability counter screen (AID 743081);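 also: compound given together with 17beta-estradiol as the ER stimulus; nearly all actives have a fitted effect of over 45% in size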; also: potency is read from the fitted curve at half-maximal effect; as to activity change, negative = cytotoxicity: series mostly up to about 70 µM
Aromatase (Homo sapiens) = Aromatase (Homo sapiens) (UniProt P11511); experiment: qHTS assay to identify aromatase inhibitors (AID 743083); also: nearly all actives have a fitted effect of over 55% in size; also: potency is read from the fitted curve at half-maximal effect
[7] = qHTS assay to identify aromatase inhibitors - cell viability counter screen (AID 743084);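 also: cells stimulated with testosterone during compound exposure; nearly all actives have a fitted effect of over 55% in size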; also: potency is read from the fitted curve at half-maximal effect
[8] = target: Aryl hydrocarbon receptor (Homo sapiens) (UniProt P35869); experiment: qHTS assay to identify small molecule that activate the aryl hydrocarbon receptor (AhR) signaling pathway (AID 743085); also: nearly all actives have a fitted effect of over 15% in size; also: potency is read from the fitted curve at half-maximal effect;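 as to activation: HG2L7.5c1 human HepG2 liver cells with stably integrated DRE-driven firefly reporter; series mostly up to about 70 µM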
In short: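 Measured in HG2L7.5c1 cells: CellTiter-Fluor signal (30 min incubation, 37C) for viability, then luciferase luminescence (30 min, room temperature). Compound contact time was 24 h at 37C, following a 5 h pre-incubation.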

[9] = qHTS assay to identify small molecule that activate the aryl hydrocarbon receptor (AhR) signaling pathway - cell viability counter screen (AID 743086); also: nearly all actives have a fitted effect of over 45% in size; also: potency is read from the fitted curve at half-maximal effect;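 as to viability change, negative = cytotoxic: HepG2 liver cells carrying the AhR DRE luciferase reporter; series mostly up to about 70 µM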
In short: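 HepG2-AhR-luc (HG2L7.5c1) cells, 4000/well, were preincubated 5 h at 37C, exposed to compound in qHTS format for 24 hr at 37C, then given CellTiter-Fluor for 30 min; viability was read as fluorescence in the reporter wells.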

[10] = target: Peroxisome proliferator-activated receptor gamma (Homo sapiens) (UniProt P37231); experiment: qHTS assay to identify small molecule antagonists of the peroxisome proliferator-activated receptor gamma (PPARg) signaling pathway (AID 743191; calls by dose curve; also: nearly all actives have a fitted effect of over 30% in size; also: potency is read from the fitted curve at half-maximal effect)
In short: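 GeneBLAzer PPARg UAS-bla HEK293H cells carrying a UAS-driven beta-lactamase reporter were plated at 3000 cells/well, preincubated 5 h at 37C, then given compound for 17 h at 37C; LiveBLAzer B/G FRET substrate was read after 1 h at room temperature.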

[11] = qHTS assay to identify small molecule antagonists of the peroxisome proliferator-activated receptor gamma (PPARg) signaling pathway - cell viability counter screen (AID 743194); also: nearly all actives have a fitted effect of over 55% in size
In short: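 PPARg-UAS-bla HEK293H cells were plated, rested 5 h at 37 C, then treated with compounds plus rosiglitazone (50 nM final) for 17 h at 37 C; viability was then read by CellTiter-Glo luminescence after 30 min at room temperature.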

[12] = qHTS assay for small molecule agonists of the antioxidant response element (ARE) signaling pathway - cell viability counter screen (AID 743203; calls by dose curve; also: nearly all actives have a fitted effect of over 55% in size)
In short: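 Parallel cytotoxicity read-out for the ARE-bla screen: HepG2 reporter cells, 16 hrs with compounds, then CellTiter-Glo luminescence.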

[13] = qHTS assay for small molecule activators of the heat shock response signaling pathway - cell viability counter screen (AID 743209); also: nearly all actives have a fitted effect of over 50% in size
In short: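 To flag cytotoxic compounds, HSE-bla HeLa cells plated at 1500 cells/well were dosed for 5 h at 37 C, followed by the reporter FRET read and then CellTiter-Glo, with luminescence recorded 30 min after reagent addition.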

[14] = qHTS assay for small molecule activators of the heat shock response signaling pathway (AID 743210; active = well fitted activation curve with a large enough effect in the signal ratio in the repeat runs, with a control signal flat, not every such curve was filed as active; the % refers to the signal ratio; also: series mostly up to about 63 µM)
In short: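 Heat shock element–beta-lactamase HeLa reporter cells; qHTS with compounds for 5 h at 37 C; detection by FRET substrate fluorescence after 2.5 h at RT.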

[15] = qHTS assay to identify small molecule agonists of the peroxisome proliferator-activated receptor delta (PPARd) signaling pathway - cell viability counter screen (AID 743211); also: nearly all actives have a fitted effect of over 55% in size
In short: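 Following 5 h plating at 37 C and 5% CO2, PPARd UAS-bla HEK293H cells took up test compounds for 17 h. Viability was quantified by luminescence 30 min after CellTiter-Glo addition at room temperature.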

[16] = target: Peroxisome proliferator-activated receptor delta (Homo sapiens) (UniProt Q03181); experiment: qHTS assay to identify small molecule agonists of the peroxisome proliferator-activated receptor delta (PPARd) signaling pathway (AID 743212; calls by dose curve)
In short: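 Beta-lactamase reporter read by fluorescence (LiveBLAzer B/G FRET, 2 h, room temperature). Test agents, in DMSO, incubated at 37 C with PPARd-bla HEK293H cells.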

[17] = test system: thyroid hormone receptor (rat, GH3 cells); experiment: qHTS assay to identify small molecule agonists of the thyroid receptor (TR) signaling pathway (AID 743066; calls by dose curve)
[18] = qHTS assay for small molecule agonists of the antioxidant response element (ARE) signaling pathway (AID 743202; active = well fitted activation curve with a large enough effect in the signal ratio in the repeat runs, not every such curve was filed as active; the % refers to the signal ratio; also: potency is read from the fitted curve at half-maximal effect)
In short: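 Following a 16 h, 37 C exposure of reporter HepG2 cells (ARE-driven beta-lactamase, 2,000 cells/well) to compounds, FRET substrate was applied for 2 h at room temperature and fluorescence intensity recorded.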

[19] = target: Peroxisome proliferator-activated receptor gamma (Homo sapiens) (UniProt P37231); experiment: qHTS assay to identify small molecule agonists of the peroxisome proliferator-activated receptor gamma (PPARg) signaling pathway (AID 743094; active = well fitted activation curve with a large enough effect in the signal ratio in the repeat runs, not every such curve was filed as active; the % refers to the signal ratio)
In short: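 Fluorescence-based beta-lactamase readout in HEK293H PPARg UAS-bla cells after 17 h compound exposure (37C) and 1 h B/G FRET substrate incubation at room temperature.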
% is scaled to controls: 0 for no effect and ±100 for the full control effect.

Sequence of Peroxisome proliferator-activated receptor gamma (Homo sapiens) (P37231 whole entry, looked up): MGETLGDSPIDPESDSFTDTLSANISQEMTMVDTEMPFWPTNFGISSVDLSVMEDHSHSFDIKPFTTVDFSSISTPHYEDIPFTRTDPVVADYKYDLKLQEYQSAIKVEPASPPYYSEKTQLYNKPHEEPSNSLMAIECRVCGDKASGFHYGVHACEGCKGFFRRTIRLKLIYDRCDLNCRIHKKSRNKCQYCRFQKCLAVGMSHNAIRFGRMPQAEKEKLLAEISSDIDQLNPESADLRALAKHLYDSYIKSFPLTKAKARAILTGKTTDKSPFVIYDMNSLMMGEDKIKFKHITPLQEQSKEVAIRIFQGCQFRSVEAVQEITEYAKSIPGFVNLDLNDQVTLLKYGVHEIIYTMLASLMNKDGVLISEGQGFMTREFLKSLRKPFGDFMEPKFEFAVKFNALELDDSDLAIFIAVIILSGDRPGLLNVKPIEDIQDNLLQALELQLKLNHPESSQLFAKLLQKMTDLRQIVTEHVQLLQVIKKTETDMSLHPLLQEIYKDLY
Sequence of Estrogen receptor (Homo sapiens) (P03372 whole entry, looked up): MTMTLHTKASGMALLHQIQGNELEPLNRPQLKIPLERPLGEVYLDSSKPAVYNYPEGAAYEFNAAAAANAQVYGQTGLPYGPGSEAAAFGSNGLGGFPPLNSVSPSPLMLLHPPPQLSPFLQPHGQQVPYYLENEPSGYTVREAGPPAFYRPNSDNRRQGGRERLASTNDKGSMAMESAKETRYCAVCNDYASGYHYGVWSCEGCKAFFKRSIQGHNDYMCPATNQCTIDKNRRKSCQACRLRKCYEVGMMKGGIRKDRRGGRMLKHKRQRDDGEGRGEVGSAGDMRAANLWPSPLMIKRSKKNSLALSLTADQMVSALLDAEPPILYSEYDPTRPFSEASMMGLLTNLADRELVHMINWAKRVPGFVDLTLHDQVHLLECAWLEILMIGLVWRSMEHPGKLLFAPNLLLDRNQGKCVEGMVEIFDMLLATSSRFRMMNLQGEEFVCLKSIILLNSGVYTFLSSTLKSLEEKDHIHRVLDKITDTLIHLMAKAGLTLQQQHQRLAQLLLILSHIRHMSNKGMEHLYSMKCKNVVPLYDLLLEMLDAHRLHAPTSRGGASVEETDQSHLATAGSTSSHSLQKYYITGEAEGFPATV
Sequence of Aryl hydrocarbon receptor (Homo sapiens) (P35869 whole entry, looked up): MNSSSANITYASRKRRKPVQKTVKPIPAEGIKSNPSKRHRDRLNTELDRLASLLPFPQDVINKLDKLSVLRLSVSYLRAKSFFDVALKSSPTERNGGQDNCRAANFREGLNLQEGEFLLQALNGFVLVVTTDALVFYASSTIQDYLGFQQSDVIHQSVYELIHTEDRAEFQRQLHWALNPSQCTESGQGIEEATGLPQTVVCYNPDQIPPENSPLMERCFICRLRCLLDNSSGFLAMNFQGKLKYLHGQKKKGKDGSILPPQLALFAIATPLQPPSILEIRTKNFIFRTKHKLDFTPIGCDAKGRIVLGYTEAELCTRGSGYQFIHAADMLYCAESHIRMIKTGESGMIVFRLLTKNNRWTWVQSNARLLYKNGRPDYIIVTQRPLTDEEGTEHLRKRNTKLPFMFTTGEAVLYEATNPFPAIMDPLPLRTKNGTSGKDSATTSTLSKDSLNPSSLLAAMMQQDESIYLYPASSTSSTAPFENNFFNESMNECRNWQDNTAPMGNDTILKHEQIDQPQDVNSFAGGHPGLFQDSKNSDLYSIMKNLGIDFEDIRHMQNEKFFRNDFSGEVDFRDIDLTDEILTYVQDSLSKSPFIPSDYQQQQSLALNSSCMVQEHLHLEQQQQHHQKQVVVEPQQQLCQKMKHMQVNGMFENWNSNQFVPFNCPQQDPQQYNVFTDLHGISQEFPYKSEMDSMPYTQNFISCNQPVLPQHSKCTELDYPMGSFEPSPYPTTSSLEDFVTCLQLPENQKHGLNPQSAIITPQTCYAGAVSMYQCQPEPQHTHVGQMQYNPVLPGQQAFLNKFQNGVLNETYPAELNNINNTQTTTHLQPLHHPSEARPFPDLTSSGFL
Sequence of Aromatase (Homo sapiens) (P11511 whole entry, looked up): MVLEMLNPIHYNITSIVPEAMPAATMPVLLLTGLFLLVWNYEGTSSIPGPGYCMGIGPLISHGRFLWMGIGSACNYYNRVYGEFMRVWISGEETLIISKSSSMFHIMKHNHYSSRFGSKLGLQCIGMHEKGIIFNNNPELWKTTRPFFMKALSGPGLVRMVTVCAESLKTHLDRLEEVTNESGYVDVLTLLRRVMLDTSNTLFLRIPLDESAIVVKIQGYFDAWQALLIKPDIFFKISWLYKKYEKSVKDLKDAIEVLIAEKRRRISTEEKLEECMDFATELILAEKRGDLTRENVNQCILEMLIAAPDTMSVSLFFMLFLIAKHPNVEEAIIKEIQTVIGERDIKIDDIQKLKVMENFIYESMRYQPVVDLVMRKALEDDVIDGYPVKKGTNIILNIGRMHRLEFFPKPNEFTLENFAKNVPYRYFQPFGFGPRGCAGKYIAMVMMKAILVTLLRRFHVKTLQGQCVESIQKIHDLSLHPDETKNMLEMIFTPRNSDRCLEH
Sequence of Peroxisome proliferator-activated receptor delta (Homo sapiens) (Q03181 whole entry, looked up): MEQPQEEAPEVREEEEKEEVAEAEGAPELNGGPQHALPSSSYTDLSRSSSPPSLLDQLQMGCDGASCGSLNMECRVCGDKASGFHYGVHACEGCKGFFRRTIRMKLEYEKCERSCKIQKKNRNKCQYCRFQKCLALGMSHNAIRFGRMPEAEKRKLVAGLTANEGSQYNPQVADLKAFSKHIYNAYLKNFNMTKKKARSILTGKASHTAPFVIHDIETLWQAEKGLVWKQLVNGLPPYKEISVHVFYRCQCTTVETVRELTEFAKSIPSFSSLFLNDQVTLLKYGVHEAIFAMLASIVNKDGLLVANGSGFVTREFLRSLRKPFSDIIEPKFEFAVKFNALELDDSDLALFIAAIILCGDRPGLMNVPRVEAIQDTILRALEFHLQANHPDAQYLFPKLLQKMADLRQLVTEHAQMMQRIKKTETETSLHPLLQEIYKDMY

O=S(=O)(O)c1cc(Cl)c(Cl)cc1Cl
inactive: Potency [1] | outcome [2] | Potency [3] | Potency [4] | Potency [5] | Potency [6] | Potency (Aromatase (Homo sapiens)) | Potency [7] | Potency [8] | Potency [9] | Potency [10] | Potency [11] | Potency [12] | outcome [13] | outcome [14] | Potency [15] | Potency [16]

O=c1c2ccccc2oc2ccccc12
inactive: outcome [17] | Potency [3] | Potency [6] | Potency (Aromatase (Homo sapiens)) | Potency [7] | Potency [9] | Potency [11] | Potency [18] | Potency [12] | outcome [13] | Potency [15]
active: Potency [4] 48.6 µM

CC1=CC(=C(c2ccc(N)cc2)c2ccc(N)cc2)C=CC1=N
inactive: activation [17] -3.23% [at 8.08 µM] | Potency [3] | activation [4] 1.34% [at 8.47 µM] | activity change, negative = inhibition [5] -25% [at 8.47 µM] | activity change, negative = cytotoxicity [6] -20.8% [at 8.47 µM] | Potency [8] | viability change, negative = cytotoxic [9] -14.7% [at 8.47 µM] | activation [19] -4.84% [at 7.08 µM] | activity change, negative = cytotoxicity [11] -29.3% [at 5.95 µM] | viability change, negative = cytotoxic [12] -12.3% [at 8.36 µM] | activity change, negative = cytotoxicity [13] -5.14% [at 5.95 µM] | activation [14] -0.545% [at 5.95 µM] | activation [16] -0.0637% [at 5.95 µM]
active: Potency [6] 11.9 µM | Potency (Aromatase (Homo sapiens)) 8.41 µM | Potency [7] 11.9 µM | Potency [9] 18.8 µM

CC/C=C\CCO
inactive: outcome [17] | outcome [2] | Potency [6] | Potency [9] | Potency [11] | Potency [18] | Potency [12] | outcome [13] | outcome [14]

Cc1ccc(NC(=O)c2ccc(CN3CCN(C)CC3)cc2)cc1Nc1nccc(-c2cccnc2)n1
active: Potency [8] 21.1 µM
inactive: outcome [2] | Potency [3] | Potency [4] | Potency [11] | Potency [12] | outcome [13] | outcome [14]

CCCc1ccc(OC)cc1
inactive: Potency [1] | outcome [2] | Potency [3] | Potency [5] | Potency [6] | Potency (Aromatase (Homo sapiens)) | Potency [7] | Potency [8] | Potency [19] | Potency [10] | Potency [11] | Potency [18] | Potency [12] | outcome [13] | outcome [14] | Potency [15] | Potency [16]

Cc1cc(C)n(CO)n1
inactive: Potency [1] | outcome [2] | Potency [3] | Potency [4] | Potency [5] | Potency [6] | Potency (Aromatase (Homo sapiens)) | Potency [7] | Potency [8] | Potency [19] | Potency [11] | Potency [18] | Potency [12] | outcome [13] | outcome [14] | Potency [15] | Potency [16]

O=C(C1CCCCC1)N1CC(=O)N2CCCc3ccccc3C2C1 (configuration not stated)
inactive: Potency [11] | Potency [12] | outcome [14]

CC(O)C(C)O (configuration not stated)
inactive: outcome [2] | Potency [6] | Potency (Aromatase (Homo sapiens)) | Potency [7] | Potency [8] | Potency [10] | Potency [11] | Potency [18] | Potency [12] | outcome [13] | outcome [14] | Potency [16]

CC1=C(C)C(=O)C(CCCCC#CCCCC#CCO)=C(C)C1=O
active: Potency [5] 15 µM | Potency [8] 11.9 µM | Potency [10] 29.8 µM | Potency [18] 23.7 µM
inactive: Potency [3] | Potency [6] | Potency [7] | Potency [9] | Potency [19] | Potency [11] | Potency [12]

C[C@H](N)C(=O)N[C@@H](C)C(=O)NC1[C@H]2CN(c3nc4c(cc3F)c(=O)c(C(=O)O)cn4-c3ccc(F)cc3F)C[C@@H]12 (some centres not stated)
inactive: Potency [11] | Potency [12] | outcome [13] | outcome [14]

O=C(OCCN1CCOCC1)c1cccnc1Nc1cccc(C(F)(F)F)c1
active: Potency [18] 26.6 µM
inactive: Potency [10] | Potency [11] | Potency [12] | outcome [13] | outcome [14] | Potency [15] | Potency [16]

Cc1nc2sccn2c(=O)c1CCN1CCC(=C(c2ccc(F)cc2)c2ccc(F)cc2)CC1
inactive: Potency [1] | outcome [2] | Potency [3] | Potency [6] | Potency (Aromatase (Homo sapiens)) | Potency [7] | Potency [8] | Potency [11] | Potency [12] | outcome [14] | Potency [16]
active: Potency [5] 29.8 µM

CC(C)(C)c1cc(C=O)cc(C(C)(C)C)c1O
inactive: Potency [10] | Potency [11] | Potency [18] | Potency [12] | outcome [13] | outcome [14] | Potency [15]

Nc1ncnc2c1ncn2[C@@H]1O[C@H](CO)[C@@H](O)[C@H]1O
inactive: Potency [1] | outcome [2] | Potency [3] | Potency [4] | Potency [5] | Potency [6] | Potency (Aromatase (Homo sapiens)) | Potency [7] | Potency [8] | Potency [19] | Potency [10] | Potency [11] | Potency [12] | outcome [13] | outcome [14]

COc1ccc(/C(C)=C/C(=O)O)c(OC)c1
inactive: Potency [11] | Potency [18] | Potency [12] | outcome [13] | outcome [14] | Potency [15] | Potency [16]

CC(C)(Cc1c[nH]c2ccccc12)NCC(O)COc1ccccc1C#N (configuration not stated)
inactive: outcome [2] | Potency [6] | Potency (Aromatase (Homo sapiens)) | Potency [7] | Potency [11] | outcome [13] | outcome [14] | Potency [16]
active: Potency [8] 29.8 µM

Cc1ccc(Cl)c(OCC(O)CNC(C)(C)C)c1 (configuration not stated)
inactive: Potency [10] | Potency [11] | Potency [18] | Potency [12] | outcome [13] | outcome [14] | Potency [15] | Potency [16]

CCC(=O)O[C@]1(C(=O)COC)[C@@H](C)C[C@H]2[C@@H]3CCC4=CC(=O)C=C[C@]4(C)C3(F)[C@@H](O)C[C@@]21C (some centres not stated)
inactive: Potency [10] | Potency [11] | Potency [18] | Potency [12] | outcome [14] | Potency [15] | Potency [16]

Cc1ccc2ccccc2c1[N+](=O)[O-]
inactive: Potency [1] | outcome [2] | Potency [3] | Potency [4] | Potency [5] | Potency [6] | Potency [8] | Potency [9] | Potency [19] | Potency [10] | Potency [11] | Potency [18] | Potency [12] | outcome [13] | outcome [14] | Potency [15] | Potency [16]

COc1ccnc2c1CCCCC2S(=O)c1nc2ccccc2[nH]1 (configuration not stated)
inactive: Potency [11] | Potency [12] | outcome [13]
active: Potency [18] 3.35 µM

COC(=O)Cc1cccc2ccccc12
inactive: Potency [1] | outcome [2] | Potency [3] | Potency [4] | Potency [5] | Potency [6] | Potency (Aromatase (Homo sapiens)) | Potency [7] | Potency [8] | Potency [19] | Potency [18] | Potency [12] | outcome [13] | outcome [14] | Potency [15] | Potency [16]

CCOC(C)OCC
inactive: outcome [2] | Potency [6] | Potency (Aromatase (Homo sapiens)) | Potency [7] | Potency [8] | Potency [9] | Potency [11] | Potency [12] | outcome [13] | Potency [15]
